Test results as given in the supplement of paper PMC11732987, “Enantioselective OTUD7B fragment discovery through chemoproteomics screening and high-throughput optimisation” (Communications Chemistry, 2025).

Tests used:
Experiment in all cases: log2 ratio of Biotin-Ahx-Ub-VS probe labelling (fragment/DMSO); higher = less target engagement (more negative = stronger competition), active = hit call of the paper (q ≤ 0.05, log2 ratio ≤ -1)
Details in all cases: compound concentration: 200 uM; treatment time: 3 h
[1] = target: USP34 (UniProt Q70CQ2)
In short: (§1)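 HEK293T lysate, 495 µg per sample in Tris/CHAPS/IGEPAL buffer with protease inhibitors, was treated in triplicate with fragment at 200 µM or vehicle for 3 h and then with Biotin-Ahx-Ub-VS at 0.5 µM final for 1 h. Labelled DUBs were NeutrAvidin-enriched, digested with LysC and trypsin, and run by diaPASEF LC-MS/MS. Spectronaut label-free quantities were global-median-normalised, and values are average log2 fragment/vehicle ratios by unpaired t-test on proteins with ≥2 unique peptides.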

[2] = target: T1, USP36 (UniProt Q9P275)
T1 sequence (whole entry): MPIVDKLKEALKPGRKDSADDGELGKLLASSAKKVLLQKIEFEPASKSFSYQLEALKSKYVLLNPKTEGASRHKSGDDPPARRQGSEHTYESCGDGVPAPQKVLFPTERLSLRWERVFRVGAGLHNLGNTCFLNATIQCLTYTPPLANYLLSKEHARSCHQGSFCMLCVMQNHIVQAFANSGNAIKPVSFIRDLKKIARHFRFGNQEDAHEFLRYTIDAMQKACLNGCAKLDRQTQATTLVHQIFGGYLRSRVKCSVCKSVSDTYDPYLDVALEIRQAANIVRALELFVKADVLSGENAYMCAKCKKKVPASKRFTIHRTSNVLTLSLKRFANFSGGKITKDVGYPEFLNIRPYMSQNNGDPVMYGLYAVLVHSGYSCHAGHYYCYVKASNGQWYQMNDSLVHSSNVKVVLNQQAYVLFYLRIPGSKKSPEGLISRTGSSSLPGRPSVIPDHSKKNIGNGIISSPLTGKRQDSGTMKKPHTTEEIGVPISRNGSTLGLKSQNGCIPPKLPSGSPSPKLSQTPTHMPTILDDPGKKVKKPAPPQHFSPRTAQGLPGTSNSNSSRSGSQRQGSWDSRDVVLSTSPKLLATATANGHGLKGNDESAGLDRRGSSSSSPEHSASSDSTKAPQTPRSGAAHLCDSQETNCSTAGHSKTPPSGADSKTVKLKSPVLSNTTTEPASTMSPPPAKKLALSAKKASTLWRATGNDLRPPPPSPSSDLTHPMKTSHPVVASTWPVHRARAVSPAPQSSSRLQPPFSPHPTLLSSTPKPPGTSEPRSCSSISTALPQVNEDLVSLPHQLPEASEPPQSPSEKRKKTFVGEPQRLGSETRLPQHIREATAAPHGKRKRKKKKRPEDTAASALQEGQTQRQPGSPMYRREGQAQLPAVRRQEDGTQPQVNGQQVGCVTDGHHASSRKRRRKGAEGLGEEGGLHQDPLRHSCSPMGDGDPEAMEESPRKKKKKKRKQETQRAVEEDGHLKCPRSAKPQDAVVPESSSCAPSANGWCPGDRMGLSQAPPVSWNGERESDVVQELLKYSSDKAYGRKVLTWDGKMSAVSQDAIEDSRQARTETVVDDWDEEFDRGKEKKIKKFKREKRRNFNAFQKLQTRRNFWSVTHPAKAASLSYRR
In short: as §1

[3] = target: T2, USP38 (UniProt Q8NB14)
T2 sequence (whole entry): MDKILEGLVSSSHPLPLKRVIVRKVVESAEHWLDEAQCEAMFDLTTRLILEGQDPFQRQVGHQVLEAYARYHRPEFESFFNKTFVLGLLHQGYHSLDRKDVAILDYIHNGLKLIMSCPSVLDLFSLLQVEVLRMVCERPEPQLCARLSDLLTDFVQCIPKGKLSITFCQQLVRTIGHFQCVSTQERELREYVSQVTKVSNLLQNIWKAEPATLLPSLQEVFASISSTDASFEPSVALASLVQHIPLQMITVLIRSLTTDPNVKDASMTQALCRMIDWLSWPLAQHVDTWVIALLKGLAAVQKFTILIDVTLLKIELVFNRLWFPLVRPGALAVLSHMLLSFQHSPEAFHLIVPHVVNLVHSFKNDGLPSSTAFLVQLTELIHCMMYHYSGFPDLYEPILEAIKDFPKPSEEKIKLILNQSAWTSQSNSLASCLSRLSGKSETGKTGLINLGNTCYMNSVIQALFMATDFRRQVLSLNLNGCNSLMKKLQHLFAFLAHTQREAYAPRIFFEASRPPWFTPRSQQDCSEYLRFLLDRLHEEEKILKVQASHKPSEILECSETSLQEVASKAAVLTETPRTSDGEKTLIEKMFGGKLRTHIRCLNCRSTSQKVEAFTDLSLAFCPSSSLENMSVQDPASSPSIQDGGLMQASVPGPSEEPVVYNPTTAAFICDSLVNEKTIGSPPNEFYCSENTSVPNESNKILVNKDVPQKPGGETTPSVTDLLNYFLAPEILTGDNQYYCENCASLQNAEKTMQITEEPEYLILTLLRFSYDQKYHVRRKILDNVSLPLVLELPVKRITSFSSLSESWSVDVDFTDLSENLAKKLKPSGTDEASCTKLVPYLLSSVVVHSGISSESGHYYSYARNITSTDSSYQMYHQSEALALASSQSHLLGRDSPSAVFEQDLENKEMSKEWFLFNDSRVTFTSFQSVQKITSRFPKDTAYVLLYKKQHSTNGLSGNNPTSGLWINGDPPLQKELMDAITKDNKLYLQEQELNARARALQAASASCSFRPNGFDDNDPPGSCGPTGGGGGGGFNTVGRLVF
In short: as §1

[4] = target: T3, USP39 (UniProt Q53GS9)
T3 sequence (whole entry): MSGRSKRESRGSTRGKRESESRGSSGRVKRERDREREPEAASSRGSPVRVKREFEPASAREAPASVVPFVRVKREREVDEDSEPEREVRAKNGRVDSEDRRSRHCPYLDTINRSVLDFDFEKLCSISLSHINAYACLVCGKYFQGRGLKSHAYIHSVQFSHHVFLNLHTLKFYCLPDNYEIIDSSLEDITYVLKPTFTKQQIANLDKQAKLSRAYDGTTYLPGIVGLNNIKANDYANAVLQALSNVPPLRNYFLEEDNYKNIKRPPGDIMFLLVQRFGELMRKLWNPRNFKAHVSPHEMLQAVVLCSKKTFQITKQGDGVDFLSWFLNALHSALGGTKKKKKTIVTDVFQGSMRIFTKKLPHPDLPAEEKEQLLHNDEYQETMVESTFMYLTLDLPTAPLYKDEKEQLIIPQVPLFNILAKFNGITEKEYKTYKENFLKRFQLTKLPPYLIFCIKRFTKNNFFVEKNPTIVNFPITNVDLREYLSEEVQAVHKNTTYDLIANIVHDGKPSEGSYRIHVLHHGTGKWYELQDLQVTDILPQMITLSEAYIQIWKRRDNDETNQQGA
In short: as §1

[5] = target: T4, USP4 (UniProt Q13107)
T4 sequence (whole entry): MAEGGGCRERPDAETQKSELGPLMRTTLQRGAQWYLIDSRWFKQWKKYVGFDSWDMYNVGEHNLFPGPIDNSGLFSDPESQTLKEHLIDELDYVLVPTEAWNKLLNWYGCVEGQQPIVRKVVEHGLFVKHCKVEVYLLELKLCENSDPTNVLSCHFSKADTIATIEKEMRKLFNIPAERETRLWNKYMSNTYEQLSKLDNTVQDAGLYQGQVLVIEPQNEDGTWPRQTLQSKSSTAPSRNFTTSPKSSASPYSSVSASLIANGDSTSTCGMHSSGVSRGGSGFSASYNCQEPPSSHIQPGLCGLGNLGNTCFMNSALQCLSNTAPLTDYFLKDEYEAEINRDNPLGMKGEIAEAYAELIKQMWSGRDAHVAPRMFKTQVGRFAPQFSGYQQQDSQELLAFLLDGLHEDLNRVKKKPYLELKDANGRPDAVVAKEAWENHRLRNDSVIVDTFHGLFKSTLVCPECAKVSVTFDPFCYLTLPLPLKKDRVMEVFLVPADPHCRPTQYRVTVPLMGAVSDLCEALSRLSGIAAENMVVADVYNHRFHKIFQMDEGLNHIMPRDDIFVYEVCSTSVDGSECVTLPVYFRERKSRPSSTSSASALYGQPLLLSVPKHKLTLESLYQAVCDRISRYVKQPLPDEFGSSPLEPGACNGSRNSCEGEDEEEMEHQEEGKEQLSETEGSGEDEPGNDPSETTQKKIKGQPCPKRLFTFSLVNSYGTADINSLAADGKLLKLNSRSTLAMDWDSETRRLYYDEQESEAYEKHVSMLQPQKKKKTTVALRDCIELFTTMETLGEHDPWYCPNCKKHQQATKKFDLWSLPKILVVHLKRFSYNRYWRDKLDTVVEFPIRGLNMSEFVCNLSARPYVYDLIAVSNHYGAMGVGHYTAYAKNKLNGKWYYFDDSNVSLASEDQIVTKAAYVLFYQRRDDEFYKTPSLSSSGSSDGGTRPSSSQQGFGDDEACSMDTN
In short: as §1

Measured: log2 ratio of Biotin-Ahx-Ub-VS probe labelling

USP34, sequence (Q70CQ2 whole entry, the tested form may be a part): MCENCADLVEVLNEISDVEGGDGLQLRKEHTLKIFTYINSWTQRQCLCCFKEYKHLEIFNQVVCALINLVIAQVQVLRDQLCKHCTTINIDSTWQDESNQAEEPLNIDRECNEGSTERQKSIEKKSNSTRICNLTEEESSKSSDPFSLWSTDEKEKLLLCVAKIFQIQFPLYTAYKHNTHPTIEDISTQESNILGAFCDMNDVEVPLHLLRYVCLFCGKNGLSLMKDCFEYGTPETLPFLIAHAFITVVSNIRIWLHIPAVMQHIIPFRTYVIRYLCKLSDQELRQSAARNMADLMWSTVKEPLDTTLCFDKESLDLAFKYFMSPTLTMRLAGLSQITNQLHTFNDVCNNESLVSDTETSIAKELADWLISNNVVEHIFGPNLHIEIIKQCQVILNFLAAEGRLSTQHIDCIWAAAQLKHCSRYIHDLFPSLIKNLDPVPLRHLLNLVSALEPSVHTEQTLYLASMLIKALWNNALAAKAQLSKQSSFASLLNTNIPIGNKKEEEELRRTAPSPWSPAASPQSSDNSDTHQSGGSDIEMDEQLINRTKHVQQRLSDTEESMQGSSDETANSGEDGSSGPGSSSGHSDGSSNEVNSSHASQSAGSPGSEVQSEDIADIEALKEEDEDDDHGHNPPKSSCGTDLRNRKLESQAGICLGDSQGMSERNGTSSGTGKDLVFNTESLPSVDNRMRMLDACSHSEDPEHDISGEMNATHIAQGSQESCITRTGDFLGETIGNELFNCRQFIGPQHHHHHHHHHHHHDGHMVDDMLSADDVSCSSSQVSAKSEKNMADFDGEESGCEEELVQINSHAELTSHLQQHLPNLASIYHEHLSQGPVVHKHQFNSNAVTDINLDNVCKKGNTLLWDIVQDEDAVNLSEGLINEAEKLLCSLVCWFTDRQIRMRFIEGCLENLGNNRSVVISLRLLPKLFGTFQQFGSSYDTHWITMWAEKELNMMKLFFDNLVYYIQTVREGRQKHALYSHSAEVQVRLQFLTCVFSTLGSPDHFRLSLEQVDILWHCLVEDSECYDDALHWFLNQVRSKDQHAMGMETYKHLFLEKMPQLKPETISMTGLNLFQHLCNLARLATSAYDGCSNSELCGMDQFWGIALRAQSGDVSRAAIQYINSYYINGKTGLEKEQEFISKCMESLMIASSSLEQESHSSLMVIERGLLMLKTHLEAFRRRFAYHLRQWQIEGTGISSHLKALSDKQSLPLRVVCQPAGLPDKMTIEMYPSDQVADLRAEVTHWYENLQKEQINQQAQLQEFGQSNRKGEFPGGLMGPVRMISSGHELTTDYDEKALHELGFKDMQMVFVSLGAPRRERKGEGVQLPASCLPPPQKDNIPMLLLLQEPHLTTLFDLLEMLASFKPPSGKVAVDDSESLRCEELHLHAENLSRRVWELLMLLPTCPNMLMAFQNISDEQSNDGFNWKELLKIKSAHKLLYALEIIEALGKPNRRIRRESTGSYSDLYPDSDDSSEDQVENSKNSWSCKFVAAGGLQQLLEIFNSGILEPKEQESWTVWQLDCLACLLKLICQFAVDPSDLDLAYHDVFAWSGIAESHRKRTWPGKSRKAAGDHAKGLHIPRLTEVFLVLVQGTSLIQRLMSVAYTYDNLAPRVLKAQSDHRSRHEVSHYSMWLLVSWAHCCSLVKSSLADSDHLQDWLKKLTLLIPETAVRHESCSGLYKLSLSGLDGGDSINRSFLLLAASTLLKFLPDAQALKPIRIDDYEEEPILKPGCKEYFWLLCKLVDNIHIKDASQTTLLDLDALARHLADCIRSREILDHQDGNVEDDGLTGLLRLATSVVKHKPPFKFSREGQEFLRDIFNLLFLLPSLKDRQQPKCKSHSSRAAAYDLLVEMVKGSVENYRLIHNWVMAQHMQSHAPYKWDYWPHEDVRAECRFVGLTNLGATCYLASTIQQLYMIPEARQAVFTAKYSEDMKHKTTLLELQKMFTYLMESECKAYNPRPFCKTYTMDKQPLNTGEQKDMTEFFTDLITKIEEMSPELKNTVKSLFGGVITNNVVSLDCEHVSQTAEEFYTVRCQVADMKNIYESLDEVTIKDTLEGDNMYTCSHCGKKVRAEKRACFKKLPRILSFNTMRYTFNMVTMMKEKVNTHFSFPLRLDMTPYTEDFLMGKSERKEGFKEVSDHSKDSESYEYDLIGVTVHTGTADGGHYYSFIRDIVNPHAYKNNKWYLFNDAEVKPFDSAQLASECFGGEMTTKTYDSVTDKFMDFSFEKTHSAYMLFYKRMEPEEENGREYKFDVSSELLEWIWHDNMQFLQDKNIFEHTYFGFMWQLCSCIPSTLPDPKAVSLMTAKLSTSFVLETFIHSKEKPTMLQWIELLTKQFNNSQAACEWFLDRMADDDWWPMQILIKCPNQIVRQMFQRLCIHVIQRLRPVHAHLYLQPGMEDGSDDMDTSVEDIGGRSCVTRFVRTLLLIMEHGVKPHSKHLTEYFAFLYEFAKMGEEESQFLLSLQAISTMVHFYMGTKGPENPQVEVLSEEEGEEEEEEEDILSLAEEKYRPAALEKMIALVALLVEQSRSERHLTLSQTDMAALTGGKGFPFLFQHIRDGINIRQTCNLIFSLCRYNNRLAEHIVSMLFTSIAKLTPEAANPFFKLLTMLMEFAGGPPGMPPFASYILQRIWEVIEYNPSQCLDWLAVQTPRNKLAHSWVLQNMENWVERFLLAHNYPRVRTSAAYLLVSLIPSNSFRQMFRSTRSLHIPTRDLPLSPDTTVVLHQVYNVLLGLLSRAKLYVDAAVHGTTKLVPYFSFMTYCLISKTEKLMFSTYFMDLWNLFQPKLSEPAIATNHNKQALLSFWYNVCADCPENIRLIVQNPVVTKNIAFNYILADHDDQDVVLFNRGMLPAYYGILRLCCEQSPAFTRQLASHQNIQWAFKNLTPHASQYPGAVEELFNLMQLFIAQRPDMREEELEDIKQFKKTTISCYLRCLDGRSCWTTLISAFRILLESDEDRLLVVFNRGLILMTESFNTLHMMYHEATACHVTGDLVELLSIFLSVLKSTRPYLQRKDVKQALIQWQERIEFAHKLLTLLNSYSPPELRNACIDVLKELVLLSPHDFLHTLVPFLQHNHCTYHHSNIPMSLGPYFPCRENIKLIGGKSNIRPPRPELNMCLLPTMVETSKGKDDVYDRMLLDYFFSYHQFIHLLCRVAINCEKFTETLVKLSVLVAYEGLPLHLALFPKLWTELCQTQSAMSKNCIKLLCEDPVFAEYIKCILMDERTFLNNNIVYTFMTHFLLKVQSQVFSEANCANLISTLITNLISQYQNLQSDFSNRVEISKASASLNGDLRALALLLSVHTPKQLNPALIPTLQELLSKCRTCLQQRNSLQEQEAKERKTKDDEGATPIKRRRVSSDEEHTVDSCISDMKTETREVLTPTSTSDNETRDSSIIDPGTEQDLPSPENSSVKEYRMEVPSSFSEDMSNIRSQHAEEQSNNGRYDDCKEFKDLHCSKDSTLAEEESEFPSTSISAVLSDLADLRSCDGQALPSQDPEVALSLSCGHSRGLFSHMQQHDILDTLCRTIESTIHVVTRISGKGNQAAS

Cc1noc(N2CCN(C(=O)CCl)CC2)n1.Cl
inactive: [1] 0.028 | [2] -0.0365 | [3] -0.0491 | [4] 0.251 | [5] 0.0534
